Compounds without any hit were thinned out: in the full panel of roughly 83,000, 20% have a hit.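 96-well plates, one dose, 48 hours. Percent growth reported; active if below 10.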 Unmarked numbers belong to inactive results. Calls of active or inactive are those of the source.
What was measured:
Assay in all cases: NCI-60 one-dose screen, 48 h (100 = growth as untreated, 0 = no growth, -100 = all killed)
Details in all cases: 10 µM unless noted
NCI-H23 lung = test system: NCI-H23 lung
NCI-H226 lung = test system: NCI-H226 lung
NCI-H322M lung = test system: NCI-H322M lung
HOP-62 NSCLC = test system: HOP-62 NSCLC
NCI-H460 lung = test system: NCI-H460 lung
HOP-92 NSCLC = test system: HOP-92 NSCLC
NCI-H522 lung = test system: NCI-H522 lung
A549/ATCC NSCLC = test system: A549/ATCC NSCLC
786-0 renal = test system: 786-0 renal
COLO 205 colon = test system: COLO 205 colon
DU-145 prostate = test system: DU-145 prostate
K-562 leukemia = test system: K-562 leukemia
MALME-3M melanoma = test system: MALME-3M melanoma
RXF 393 renal = test system: RXF 393 renal
SF-268 CNS = test system: SF-268 CNS
SF-295 CNS = test system: SF-295 CNS
SF-539 CNS = test system: SF-539 CNS
UACC-257 melanoma = test system: UACC-257 melanoma
M14 melanoma = test system: M14 melanoma

Row | Structure (SMILES) | growth (NCI-H23 lung) | growth (NCI-H226 lung) | growth (NCI-H322M lung) | growth (HOP-62 NSCLC) | growth (NCI-H460 lung) | growth (HOP-92 NSCLC) | growth (NCI-H522 lung) | growth (A549/ATCC NSCLC) | growth (786-0 renal) | growth (COLO 205 colon) | growth (DU-145 prostate) | growth (K-562 leukemia) | growth (MALME-3M melanoma) | growth (RXF 393 renal) | growth (SF-268 CNS) | growth (SF-295 CNS) | growth (SF-539 CNS) | growth (UACC-257 melanoma) | growth (M14 melanoma)
1 | COc1cc(CNC(=O)/C=C/c2ccc3c(c2)OCO3)ccc1OCc1cn(-c2ccc([N+](=O)[O-])cc2)nn1 | 88.8% | 60.6% | 91.5% | 77.8% | 94.6% | 96.7% | 84.9% | 91.6% | 90.6% | 118% | 103% | 92.8% | 87.6% | 72.2% | 86.9% | 88% | 79.8% | 91.5% | 92.9%
2 | C=Cn1cc(C(=O)O)c(=O)c2cc(F)c(N3CCN(c4nccc(-c5nccs5)n4)CC3)cc21 | -60.5% (active) | -20.5% (active) | -14.5% (active) | -34.4% (active) | 9.63% (active) | -32.7% (active) | -76.6% (active) | -34.3% (active) | -22.3% (active) | -61.5% (active) | -3.99% (active) | 11.4% | -29.2% (active) | -52.3% (active) | 22% | -26.4% (active) | -42.7% (active) | -27.3% (active) | -1.11% (active)
3 | N#Cc1c(-c2cccc(Cl)c2Cl)cc(-c2c[nH]c3ccccc23)[nH]c1=O | 70.2% | 8.48% (active) | 76.5% | 80.1% | 85.6% | -0.53% (active) | 70.2% | 67.2% | 16.9% | 105% | 68.1% | 30.1% | 54.4% | 36.8% | 89.7% | 51.7% | 68.1% | 101% | 34.7%
4 | COc1ccc([C@H](C)Nc2nc(Cl)nc3ccccc23)cc1 | 23.2% | 58.9% | 86% | 43.6% | 60.8% | 46.1% | -0.556% (active) | 70.2% | 84.8% | 90.3% | 74.2% | 9.94% (active) | 66.5% | 78.3% | 76.6% | 20.2% | 68.3% | 48.2% | 78.8%
5 | CSc1ccc(NC(=O)c2ccc3nn(/C(C#N)=C/c4ccccn4)nc3c2)cc1 | -90.9% (active) | -90.5% (active) | -54.5% (active) | -70.3% (active) | -64.5% (active) | -33.9% (active) | -84.6% (active) | -71.8% (active) | -84.7% (active) | -79% (active) | -100% (active) | -13.4% (active) | -89.4% (active) | -94.9% (active) | -40% (active) | -95.7% (active) | -95% (active) | -89.3% (active) | -86% (active)
6 | COc1cc(-c2ccc(/C=N/NC(=O)c3[nH]c4ccc(Br)cc4c3-c3ccccc3)o2)cc(OC)c1OC | 53.9% | 49.6% | 81.2% | 62.6% | 62.8% | 61.7% | 82.8% | 71.6% | 67.2% | 94.7% | 81.1% | 85.6% | 95.4% | 88.7% | 59% | 56.6% | -13.1% (active) | 92.1% | 74.9%
7 | Cc1cc(C)cc(C(=O)Nc2cccc(-c3cn(-c4ccc(S(N)(=O)=O)cc4)nn3)c2)c1 | 0.645% (active) | 15.9% | 68.5% | -18.3% (active) | 41.4% | -56.2% (active) | 61.7% | 62.2% | -66.3% (active) | 141% | 72.1% | 19.1% | 20.4% | -26.1% (active) | 16.6% | -36.6% (active) | -84.3% (active) | 76.2% | 73.4%
8 | N#Cc1c(-c2ccc(Br)cc2)nc2n[nH]c(-c3ccc(Br)cc3)c2c1-c1ccc(C(F)(F)F)cc1 | 15% | 21.7% | 43.1% | 40.3% | 3.96% (active) | -17.3% (active) | 10.1% | 27.4% | 27.6% | -70.5% (active) | 26.2% | -9.32% (active) | -14.5% (active) | 46.7% | 34.7% | 1.6% (active) | 54.2% | 28.5% | 29.2%
9 | CC1=C(C(=O)c2ccccc2)C(c2cccc3ccccc23)n2c(nc3ccccc32)N1 (centres undefined) | 56.5% | 50% | 87.5% | 40.4% | 87% | 60.4% | 66.5% | 40.8% | 70.6% | 65.3% | 67.3% | 39.3% | 57.4% | 76.4% | 60.1% | 76.9% | 1.2% (active) | 84% | 73.5%
10 | CCCCOc1ccc(NC(=O)c2sc3nc(C)ccc3c2N)cc1 | -69.5% (active) | 10.2% | 40.3% | 21.9% | 7.45% (active) | -37.2% (active) | 17.3% | 0.0895% (active) | -78.5% (active) | 80.4% | 46.4% | 9.87% (active) | 23.3% | -20.7% (active) | 29.8% | -54% (active) | -99.7% (active) | 54.1% | 59.9%
11 | C=C1CC[C@@H]2[C@]3(C)COC(c4cn[nH]c4-c4ccc(OC)cc4)O[C@@H]3CC[C@@]2(C)[C@@H]1C/C=C1/C(=O)OCC1O (some centres undefined) | -12.6% (active) | -45% (active) | 32.6% | -56.9% (active) | -49.6% (active) | -34.5% (active) | -18.4% (active) | 7.46% (active) | -89.7% (active) | -83.1% (active) | -27.2% (active) | -31.2% (active) | -62.1% (active) | -58.5% (active) | 3.8% (active) | -41.9% (active) | -87.2% (active) | -24.6% (active) | -50.9% (active)
12 | O=C(O)c1cccc(-c2ccc(/C=N/NC(=O)c3[nH]c4ccc(Br)cc4c3-c3ccccc3)s2)c1 | 26.4% | 57.6% | 58.8% | 53.2% | 42.9% | 60.3% | 0.263% (active) | 68.9% | 50.9% | 101% | 55.6% | 19.8% | 57.9% | -2.3% (active) | 39% | 15.6% | 16.1% | 85.5% | 47.9%
13 | N#Cc1c(-c2cccc(Cl)c2Cl)cc(-c2ccc3ccccc3c2)[nH]c1=O | 56.9% | 19.6% | 53.2% | 34.4% | 13.4% | -16.6% (active) | 78.7% | 25.1% | -65.1% (active) | 116% | 75.8% | 91.2% | 66% | 60.9% | 71.8% | 31.8% | 79.7% | 94.2% | 32.5%
14 | COc1cc(CNC(=O)/C=C/c2ccc3c(c2)OCO3)ccc1OCc1cn(-c2cccc(C(F)(F)F)c2)nn1 | 1.63% (active) | -44.8% (active) | 26.4% | 1.47% (active) | 29.2% | -37.5% (active) | 27% | -3.39% (active) | -44.7% (active) | 25.3% | 30% | 24.7% | -11.9% (active) | -28.9% (active) | 39% | -20.7% (active) | -81.2% (active) | 18.1% | 4.8% (active)
15 | Nc1cc2ccccc2c(=O)n1NC(=O)c1ccc(I)cc1 | 97.3% | 99.9% | 98.6% | 98.5% | 100% | 106% | 93.1% | 94.6% | 99.3% | 105% | 102% | 90.4% | 97.4% | 108% | 94.9% | 97.6% | 96.5% | 93.3% | 102%
16 | COc1ccc(NC(=O)c2sc3nc(C(C)C)ccc3c2N)cc1 | 75.3% | 71.7% | 69.5% | 93.2% | 88% | 61.4% | 75.7% | 59.2% | 97.5% | 113% | 78.9% | 50% | 83.4% | 89.2% | 99.7% | 72.3% | 84.1% | 88.7% | 93.4%
